# Reference: article PMC7862700, “An all-to-all approach to the identification of sequence-specific readers for epigenetic DNA modifications on cytosine”
# Tests used:
# Experiment in all cases: DAPPL (digital affinity profiling via proximity ligation, sequencing); 10 mM Tris-HCl pH 7.5, 50 mM NaCl, 1 mM DTT, 4% glycerol, room temperature, 30 min; GST-TFs on glutathione beads, 16-mer random dsDNA library, 0.1% formaldehyde crosslink after washing; high values mean tight binding
# FEV = target: T1, FEV (Homo sapiens, UniProt Q99581 1-238); details: protein: recombinant; tags: N-terminal GST; dsDNA, one strand shown
# T1 sequence: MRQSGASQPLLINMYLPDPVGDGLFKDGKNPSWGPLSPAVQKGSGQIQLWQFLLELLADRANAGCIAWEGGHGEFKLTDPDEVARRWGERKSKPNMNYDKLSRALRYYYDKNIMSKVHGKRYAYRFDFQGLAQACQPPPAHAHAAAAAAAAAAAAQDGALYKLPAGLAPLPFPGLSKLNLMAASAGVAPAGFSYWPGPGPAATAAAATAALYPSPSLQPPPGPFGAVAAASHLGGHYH
# In short: (§1)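 In yeast, human transcription factors were expressed with a GST fusion, then pulled down on glutathione beads and given DNA barcodes. Pooled with a tag-only sample, they were exposed to 200 nmole of a 16-mer random double-stranded DNA library (Tris/NaCl/DTT/glycerol buffer, room temperature, 30 min), washed, crosslinked with 0.1% formaldehyde, proximity-ligated using BsaI/T4 ligase for 1 h at 37 °C, PCR-amplified and read on an Illumina NextSeq500. Each hexamer's frequency of reads for a factor, divided by the matching frequency for the tag-only sample, gives the binding signal.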
# ETV5 = ETV5 (Homo sapiens, UniProt P41161 1-510); details: protein: recombinant; tags: N-terminal GST; dsDNA, one strand shown
# In short: as §1
# HSF1 = HSF1 (Homo sapiens, UniProt Q00613 1-529); details: protein: recombinant; tags: N-terminal GST; chain copies: 3; dsDNA, one strand shown
# In short: as §1
# SPIC = target: T2, SPIC (Homo sapiens, UniProt Q8N5J4 1-248); details: protein: recombinant; tags: N-terminal GST; dsDNA, one strand shown
# T2 sequence: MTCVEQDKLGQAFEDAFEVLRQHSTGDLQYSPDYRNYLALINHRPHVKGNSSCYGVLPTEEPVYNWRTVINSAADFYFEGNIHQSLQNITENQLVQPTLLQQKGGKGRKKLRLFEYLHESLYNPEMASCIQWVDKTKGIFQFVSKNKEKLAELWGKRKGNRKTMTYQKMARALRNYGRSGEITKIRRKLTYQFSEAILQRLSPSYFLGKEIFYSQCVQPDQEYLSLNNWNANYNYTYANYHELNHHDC
# In short: as §1
# ELF4 = ELF4 (Homo sapiens, UniProt Q99607 1-663); details: protein: recombinant; tags: N-terminal GST; dsDNA, one strand shown
# In short: as §1
# ELK4 = target: T3, ELK4 (Homo sapiens, UniProt P28324-2 1-405); details: protein: recombinant; tags: N-terminal GST; dsDNA, one strand shown
# T3 sequence: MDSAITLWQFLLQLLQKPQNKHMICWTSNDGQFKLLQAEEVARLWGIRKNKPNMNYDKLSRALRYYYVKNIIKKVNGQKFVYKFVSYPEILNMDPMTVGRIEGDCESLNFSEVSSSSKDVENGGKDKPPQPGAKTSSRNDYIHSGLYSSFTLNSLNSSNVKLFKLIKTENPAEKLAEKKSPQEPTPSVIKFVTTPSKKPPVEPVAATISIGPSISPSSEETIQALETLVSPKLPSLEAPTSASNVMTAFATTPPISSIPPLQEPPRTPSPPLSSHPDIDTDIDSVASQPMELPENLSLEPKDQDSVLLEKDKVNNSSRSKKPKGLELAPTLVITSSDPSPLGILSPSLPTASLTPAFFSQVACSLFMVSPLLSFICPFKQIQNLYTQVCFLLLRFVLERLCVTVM
# In short: as §1
# ETV2 = target: T4, ETV2 (Homo sapiens, UniProt O00321 1-342); details: protein: recombinant; tags: N-terminal GST; dsDNA, one strand shown
# T4 sequence: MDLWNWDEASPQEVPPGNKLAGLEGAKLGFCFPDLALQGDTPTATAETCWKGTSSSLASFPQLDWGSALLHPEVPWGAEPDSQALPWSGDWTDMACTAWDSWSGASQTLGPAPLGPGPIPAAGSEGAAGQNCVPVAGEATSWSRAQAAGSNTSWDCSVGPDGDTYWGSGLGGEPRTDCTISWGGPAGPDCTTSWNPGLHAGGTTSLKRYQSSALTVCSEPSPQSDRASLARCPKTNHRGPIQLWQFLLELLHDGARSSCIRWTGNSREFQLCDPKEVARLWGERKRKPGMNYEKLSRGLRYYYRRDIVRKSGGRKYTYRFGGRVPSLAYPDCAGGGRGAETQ
# In short: as §1
# ELF3 = target: T5, ELF3 (Homo sapiens, UniProt P78545 1-371); details: protein: recombinant; tags: N-terminal GST; dsDNA, one strand shown
# T5 sequence: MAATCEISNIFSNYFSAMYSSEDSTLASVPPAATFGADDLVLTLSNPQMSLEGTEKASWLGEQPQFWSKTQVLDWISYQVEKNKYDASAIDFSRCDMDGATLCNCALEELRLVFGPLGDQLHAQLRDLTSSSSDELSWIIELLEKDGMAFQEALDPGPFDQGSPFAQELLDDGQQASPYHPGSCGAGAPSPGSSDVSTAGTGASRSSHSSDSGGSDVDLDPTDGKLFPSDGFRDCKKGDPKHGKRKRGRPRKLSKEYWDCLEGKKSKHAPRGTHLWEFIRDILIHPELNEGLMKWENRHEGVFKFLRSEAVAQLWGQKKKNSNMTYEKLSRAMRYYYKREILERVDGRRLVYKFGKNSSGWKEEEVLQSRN
# In short: as §1
# CRX = CRX (Homo sapiens, UniProt O43186 1-299); details: protein: recombinant; tags: N-terminal GST; dsDNA, one strand shown
# In short: as §1
# ETV1 = ETV1 (Homo sapiens, UniProt P50549 1-477); details: protein: recombinant; tags: N-terminal GST; dsDNA, one strand shown
# In short: as §1
# ERF = target: T6, ERF (Homo sapiens, UniProt P50548 1-548); details: protein: recombinant; tags: N-terminal GST; dsDNA, one strand shown
# T6 sequence: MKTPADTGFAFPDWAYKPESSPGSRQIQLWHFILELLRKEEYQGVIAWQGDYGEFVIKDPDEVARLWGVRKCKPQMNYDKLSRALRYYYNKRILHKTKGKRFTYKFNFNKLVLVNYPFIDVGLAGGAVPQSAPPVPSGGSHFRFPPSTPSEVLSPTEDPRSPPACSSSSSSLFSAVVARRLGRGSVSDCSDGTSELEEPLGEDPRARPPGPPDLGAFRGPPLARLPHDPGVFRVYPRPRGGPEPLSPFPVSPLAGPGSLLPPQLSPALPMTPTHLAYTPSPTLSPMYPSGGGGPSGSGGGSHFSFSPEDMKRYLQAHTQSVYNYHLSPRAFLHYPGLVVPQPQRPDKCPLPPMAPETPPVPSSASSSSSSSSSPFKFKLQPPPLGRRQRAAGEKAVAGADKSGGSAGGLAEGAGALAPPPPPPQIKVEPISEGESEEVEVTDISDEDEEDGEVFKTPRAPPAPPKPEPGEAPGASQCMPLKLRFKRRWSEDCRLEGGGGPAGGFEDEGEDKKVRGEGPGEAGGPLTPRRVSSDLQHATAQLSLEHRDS
# In short: as §1
# ETV3L = target: T7, ETV3L (Homo sapiens, UniProt Q6ZN32 1-361); details: protein: recombinant; tags: N-terminal GST; dsDNA, one strand shown
# T7 sequence: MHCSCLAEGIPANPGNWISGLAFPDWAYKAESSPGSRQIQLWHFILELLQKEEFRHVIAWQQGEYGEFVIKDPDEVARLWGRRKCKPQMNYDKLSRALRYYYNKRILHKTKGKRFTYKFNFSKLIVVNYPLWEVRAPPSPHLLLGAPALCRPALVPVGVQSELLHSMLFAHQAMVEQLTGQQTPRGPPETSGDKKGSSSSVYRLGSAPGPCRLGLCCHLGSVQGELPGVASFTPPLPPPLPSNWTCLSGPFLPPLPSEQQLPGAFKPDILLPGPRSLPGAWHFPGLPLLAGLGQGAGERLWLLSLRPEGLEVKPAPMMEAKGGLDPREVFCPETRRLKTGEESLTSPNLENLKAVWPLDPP
# In short: as §1
# ETS2 = target: T8, ETS2 (Homo sapiens, UniProt P15036 1-469); details: protein: recombinant; tags: N-terminal GST; dsDNA, one strand shown
# T8 sequence: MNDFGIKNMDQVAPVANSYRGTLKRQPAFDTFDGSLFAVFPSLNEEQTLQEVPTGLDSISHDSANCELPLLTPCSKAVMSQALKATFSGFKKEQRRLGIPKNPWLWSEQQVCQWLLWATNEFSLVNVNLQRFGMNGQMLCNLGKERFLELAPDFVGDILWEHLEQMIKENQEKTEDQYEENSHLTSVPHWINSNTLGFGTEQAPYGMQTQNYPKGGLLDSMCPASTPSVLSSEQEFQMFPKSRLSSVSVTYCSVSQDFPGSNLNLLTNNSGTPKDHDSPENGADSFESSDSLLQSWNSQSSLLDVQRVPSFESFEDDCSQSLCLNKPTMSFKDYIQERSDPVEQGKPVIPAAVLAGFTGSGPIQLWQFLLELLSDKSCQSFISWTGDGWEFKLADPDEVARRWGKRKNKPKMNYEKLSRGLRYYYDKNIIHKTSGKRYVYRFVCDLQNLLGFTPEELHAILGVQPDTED
# In short: as §1
# SPDEF = target: T9, SPDEF (Homo sapiens, UniProt O95238 1-335); details: protein: recombinant; tags: N-terminal GST; dsDNA, one strand shown
# T9 sequence: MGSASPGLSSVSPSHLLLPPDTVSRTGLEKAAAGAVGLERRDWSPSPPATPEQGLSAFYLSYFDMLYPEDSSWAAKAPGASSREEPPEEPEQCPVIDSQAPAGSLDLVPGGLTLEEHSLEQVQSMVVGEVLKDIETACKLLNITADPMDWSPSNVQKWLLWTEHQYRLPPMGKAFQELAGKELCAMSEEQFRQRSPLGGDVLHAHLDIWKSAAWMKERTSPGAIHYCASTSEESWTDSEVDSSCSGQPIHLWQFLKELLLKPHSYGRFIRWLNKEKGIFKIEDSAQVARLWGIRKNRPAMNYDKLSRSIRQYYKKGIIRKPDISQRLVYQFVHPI
# In short: as §1
# ETV7 = target: T10, ETV7 (Homo sapiens, UniProt Q9Y603 1-341); details: protein: recombinant; tags: N-terminal GST; dsDNA, one strand shown
# T10 sequence: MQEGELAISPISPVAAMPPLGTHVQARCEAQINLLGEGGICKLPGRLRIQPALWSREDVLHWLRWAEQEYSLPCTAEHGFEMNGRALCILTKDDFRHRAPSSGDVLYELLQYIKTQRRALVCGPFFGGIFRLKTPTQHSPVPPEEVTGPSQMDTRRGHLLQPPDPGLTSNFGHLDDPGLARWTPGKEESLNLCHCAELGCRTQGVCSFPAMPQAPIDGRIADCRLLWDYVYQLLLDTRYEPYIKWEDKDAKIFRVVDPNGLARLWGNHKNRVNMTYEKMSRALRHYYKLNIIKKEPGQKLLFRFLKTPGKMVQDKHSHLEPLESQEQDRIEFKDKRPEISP
# In short: as §1
# ELF5 = target: T11, ELF5 (Homo sapiens, UniProt Q9UKW6-2 1-255); details: protein: recombinant; tags: N-terminal GST; dsDNA, one strand shown
# T11 sequence: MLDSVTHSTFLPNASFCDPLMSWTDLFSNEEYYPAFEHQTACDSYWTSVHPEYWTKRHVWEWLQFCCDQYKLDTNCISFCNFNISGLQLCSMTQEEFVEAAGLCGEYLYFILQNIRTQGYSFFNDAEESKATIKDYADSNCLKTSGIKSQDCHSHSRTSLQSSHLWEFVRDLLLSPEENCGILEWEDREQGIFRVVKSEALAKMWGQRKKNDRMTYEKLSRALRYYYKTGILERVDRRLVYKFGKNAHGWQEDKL
# In short: as §1
# ETV3 = target: T12, ETV3 (Homo sapiens, UniProt P41162-2 1-143); details: protein: recombinant; tags: N-terminal GST; dsDNA, one strand shown
# T12 sequence: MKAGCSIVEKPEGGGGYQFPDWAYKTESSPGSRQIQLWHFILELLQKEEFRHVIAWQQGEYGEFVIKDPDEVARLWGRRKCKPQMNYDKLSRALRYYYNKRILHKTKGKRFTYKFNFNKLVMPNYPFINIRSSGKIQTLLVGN
# In short: as §1
# ETV6 = ETV6 (Homo sapiens, UniProt P41212 1-452); details: protein: recombinant; tags: N-terminal GST; dsDNA, one strand shown
# In short: as §1
# HSF1, sequence (Q00613 whole entry): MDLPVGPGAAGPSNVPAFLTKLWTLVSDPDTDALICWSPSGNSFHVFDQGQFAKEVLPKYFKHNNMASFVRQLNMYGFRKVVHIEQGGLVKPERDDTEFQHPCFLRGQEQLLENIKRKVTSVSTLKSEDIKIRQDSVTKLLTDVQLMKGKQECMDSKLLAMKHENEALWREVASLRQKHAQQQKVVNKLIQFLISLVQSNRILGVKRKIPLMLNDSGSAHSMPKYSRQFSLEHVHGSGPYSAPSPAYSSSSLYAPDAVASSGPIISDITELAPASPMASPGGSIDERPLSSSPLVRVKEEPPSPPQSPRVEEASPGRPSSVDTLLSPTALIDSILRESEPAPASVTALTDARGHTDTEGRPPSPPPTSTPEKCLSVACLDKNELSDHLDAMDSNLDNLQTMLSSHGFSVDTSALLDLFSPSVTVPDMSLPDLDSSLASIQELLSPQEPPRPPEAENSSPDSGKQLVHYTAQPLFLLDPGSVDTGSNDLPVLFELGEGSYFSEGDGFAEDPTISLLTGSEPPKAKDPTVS
# ELF4, sequence (Q99607 whole entry): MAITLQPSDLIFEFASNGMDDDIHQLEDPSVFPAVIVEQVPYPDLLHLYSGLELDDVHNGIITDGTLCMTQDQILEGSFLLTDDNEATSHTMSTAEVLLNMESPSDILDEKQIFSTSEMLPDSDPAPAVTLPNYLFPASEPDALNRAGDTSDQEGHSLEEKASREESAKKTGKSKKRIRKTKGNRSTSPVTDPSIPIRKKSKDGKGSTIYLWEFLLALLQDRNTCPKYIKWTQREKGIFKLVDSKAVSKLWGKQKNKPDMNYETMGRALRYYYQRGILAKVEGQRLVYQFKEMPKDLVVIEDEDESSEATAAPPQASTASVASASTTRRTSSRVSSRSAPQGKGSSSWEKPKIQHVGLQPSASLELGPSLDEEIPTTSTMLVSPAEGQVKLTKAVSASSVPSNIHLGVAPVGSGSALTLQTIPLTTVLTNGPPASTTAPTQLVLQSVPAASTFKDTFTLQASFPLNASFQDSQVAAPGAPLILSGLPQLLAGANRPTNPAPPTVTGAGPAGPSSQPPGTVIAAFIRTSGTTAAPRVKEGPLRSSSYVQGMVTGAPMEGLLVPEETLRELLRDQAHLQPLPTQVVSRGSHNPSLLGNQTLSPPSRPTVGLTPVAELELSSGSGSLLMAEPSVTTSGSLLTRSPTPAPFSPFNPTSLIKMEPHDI
# CRX, sequence (O43186 whole entry): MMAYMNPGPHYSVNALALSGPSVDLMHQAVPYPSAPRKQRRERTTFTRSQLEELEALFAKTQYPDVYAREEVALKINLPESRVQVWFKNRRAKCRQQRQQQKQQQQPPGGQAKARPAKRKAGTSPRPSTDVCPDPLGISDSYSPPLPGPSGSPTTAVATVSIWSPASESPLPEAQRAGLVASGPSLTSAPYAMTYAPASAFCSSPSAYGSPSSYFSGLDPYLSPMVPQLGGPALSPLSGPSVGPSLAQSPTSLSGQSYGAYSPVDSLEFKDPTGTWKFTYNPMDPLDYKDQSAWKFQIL
# ETV1, sequence (P50549 whole entry): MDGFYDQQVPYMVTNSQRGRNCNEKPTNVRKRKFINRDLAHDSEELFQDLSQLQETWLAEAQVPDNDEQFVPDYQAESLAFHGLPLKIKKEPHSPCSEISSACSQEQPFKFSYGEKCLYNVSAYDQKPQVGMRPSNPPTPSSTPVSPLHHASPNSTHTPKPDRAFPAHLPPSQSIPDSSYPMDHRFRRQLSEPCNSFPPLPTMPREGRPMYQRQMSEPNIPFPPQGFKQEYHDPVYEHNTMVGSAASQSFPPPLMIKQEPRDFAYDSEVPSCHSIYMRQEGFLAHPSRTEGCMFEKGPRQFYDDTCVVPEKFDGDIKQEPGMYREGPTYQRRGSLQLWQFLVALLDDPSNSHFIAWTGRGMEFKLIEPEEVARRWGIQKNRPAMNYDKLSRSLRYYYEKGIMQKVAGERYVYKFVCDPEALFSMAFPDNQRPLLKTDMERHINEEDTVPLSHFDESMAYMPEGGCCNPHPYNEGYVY
# ETV6, sequence (P41212 whole entry): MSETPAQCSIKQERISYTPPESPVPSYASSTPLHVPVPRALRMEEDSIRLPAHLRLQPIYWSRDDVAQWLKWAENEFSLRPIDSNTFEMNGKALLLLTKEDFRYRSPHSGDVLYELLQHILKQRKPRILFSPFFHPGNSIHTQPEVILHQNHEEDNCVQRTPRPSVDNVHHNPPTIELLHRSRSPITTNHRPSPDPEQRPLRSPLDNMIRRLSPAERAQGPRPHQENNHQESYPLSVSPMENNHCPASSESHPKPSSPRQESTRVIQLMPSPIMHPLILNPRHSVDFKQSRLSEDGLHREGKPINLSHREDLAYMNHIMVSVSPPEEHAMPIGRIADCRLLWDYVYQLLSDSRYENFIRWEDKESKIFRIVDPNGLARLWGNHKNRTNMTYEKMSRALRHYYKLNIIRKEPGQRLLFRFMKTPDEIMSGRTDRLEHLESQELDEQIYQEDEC
# ETV5, sequence (P41161 whole entry): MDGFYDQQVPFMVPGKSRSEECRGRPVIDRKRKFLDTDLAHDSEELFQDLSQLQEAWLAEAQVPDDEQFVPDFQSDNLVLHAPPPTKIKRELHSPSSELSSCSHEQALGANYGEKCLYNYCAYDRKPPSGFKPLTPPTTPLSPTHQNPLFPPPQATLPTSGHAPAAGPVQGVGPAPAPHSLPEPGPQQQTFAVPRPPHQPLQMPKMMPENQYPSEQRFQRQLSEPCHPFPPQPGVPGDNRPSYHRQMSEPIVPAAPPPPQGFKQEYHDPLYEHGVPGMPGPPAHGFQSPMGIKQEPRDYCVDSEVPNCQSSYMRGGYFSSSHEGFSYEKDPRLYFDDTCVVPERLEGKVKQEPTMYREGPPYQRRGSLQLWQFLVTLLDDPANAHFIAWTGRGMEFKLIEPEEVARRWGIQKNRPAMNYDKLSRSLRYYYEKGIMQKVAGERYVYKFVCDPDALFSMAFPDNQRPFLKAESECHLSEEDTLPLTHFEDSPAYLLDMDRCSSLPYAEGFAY
sequence,measurement,setting,value
CACTAT,binding signal,FEV,"1.21 fold enrichment (6-mer frequency, TF over GST control)"
same,binding signal,ETV5,"1.2 fold enrichment (6-mer frequency, TF over GST control)"
same,binding signal,HSF1,"1.05 fold enrichment (6-mer frequency, TF over GST control)"
same,binding signal,SPIC,"1.2 fold enrichment (6-mer frequency, TF over GST control)"
same,binding signal,ELF4,"1.26 fold enrichment (6-mer frequency, TF over GST control)"
same,binding signal,ELK4,"1.25 fold enrichment (6-mer frequency, TF over GST control)"
same,binding signal,ETV2,"1.09 fold enrichment (6-mer frequency, TF over GST control)"
same,binding signal,ELF3,"1.32 fold enrichment (6-mer frequency, TF over GST control)"
same,binding signal,CRX,"1.05 fold enrichment (6-mer frequency, TF over GST control)"
same,binding signal,ETV1,"1.14 fold enrichment (6-mer frequency, TF over GST control)"
same,binding signal,ERF,"1.2 fold enrichment (6-mer frequency, TF over GST control)"
same,binding signal,ETV3L,"1.18 fold enrichment (6-mer frequency, TF over GST control)"
same,binding signal,ETS2,"1.25 fold enrichment (6-mer frequency, TF over GST control)"
same,binding signal,SPDEF,"1.18 fold enrichment (6-mer frequency, TF over GST control)"
same,binding signal,ETV7,"1.29 fold enrichment (6-mer frequency, TF over GST control)"
same,binding signal,ELF5,"1.15 fold enrichment (6-mer frequency, TF over GST control)"
same,binding signal,ETV3,"1.2 fold enrichment (6-mer frequency, TF over GST control)"
same,binding signal,ETV6,"1.14 fold enrichment (6-mer frequency, TF over GST control)"
